Results from PubChem BioAssay (NCATS).
“And” between values parts separate entries of the source, which are not always exact repeats. Equal entries are not always repeated. Inconclusive results are not listed. Entries that show only a call come without a potency. Values without a mark were called inactive. The source made the active and inactive calls. Calls come from the whole dose curve; as a rule, active = well fitted curve in the direction sought with a large enough effect; inconclusive = small, poorly fitted or top-dose-only effect, or another doubt; inactive = no such curve, though single readings can be large; an effect the other way counts as inactive or inconclusive.

What was measured:
[1] = target: Cellular tumor antigen p53 (Homo sapiens) (UniProt P04637); assay: Primary qHTS for small molecule compounds that upregulate eGFP-tagged delta133p53alpha (in N-terminal) cells. (AID 2060322); conditions: NCI-H358 eGFP-delta133p53alpha fluorescence, 24 h; activation: stronger effect = higher value; note: nearly all actives have a fitted effect of over 75% in size; note: potency is the fitted concentration of half-maximal effect;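 for activation: cells pre-induced with doxycycline then dosed without doxycycline; series mostly up to about 56 µM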
Method in brief: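 NCI-H358 cells pre-induced 24 h with 10 ng/ml doxycycline for eGFP-delta133p53alpha, plated dox-free and exposed 24 h at 37C to titrated compounds. Fixed, Hoechst-stained; gated GFP peak intensity by laser scanning cytometry, normalized to DMSO (0%) and 57.5 uM 5-azacytidine (100%).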

[2] = target: Aldehyde dehydrogenase, mitochondrial (Homo sapiens) (UniProt P05091); assay: qHTS for Inhibitors of the Aldehyde Dehydrogenase Family (ALDH2) Primary screen (AID 2061308); note: nearly all actives have a fitted effect of over 55% in size
[3] = target: Retinaldehyde dehydrogenase 3 (Homo sapiens) (UniProt P47895); assay: qHTS for Inhibitors of the Aldehyde Dehydrogenase Family (ALDH1A3) Primary screen (AID 2061315)

Chain of Cellular tumor antigen p53 (Homo sapiens) (P04637 whole entry, looked up): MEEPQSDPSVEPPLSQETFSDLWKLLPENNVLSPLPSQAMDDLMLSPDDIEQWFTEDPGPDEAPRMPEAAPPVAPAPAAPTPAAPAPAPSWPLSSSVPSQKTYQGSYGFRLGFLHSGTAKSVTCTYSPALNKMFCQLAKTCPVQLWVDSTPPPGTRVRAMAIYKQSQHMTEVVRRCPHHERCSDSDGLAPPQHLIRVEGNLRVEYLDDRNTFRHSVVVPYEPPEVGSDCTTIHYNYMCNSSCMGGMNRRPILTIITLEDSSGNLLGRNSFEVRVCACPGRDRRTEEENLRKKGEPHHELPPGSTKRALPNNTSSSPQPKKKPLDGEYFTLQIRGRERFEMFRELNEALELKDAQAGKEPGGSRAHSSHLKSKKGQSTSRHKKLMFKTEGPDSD

Compound	activation [1]	Potency [2]	Potency [3]	activity change, negative = inhibition [2]	activity change, negative = inhibition [3]	Potency [1]
CCOc1ccc(S(=O)(=O)n2c(C)nc3ccccc32)cc1	-4.33%	inactive	inactive	–	–	–
C[C@@H]1CCCN1CCc1cc2cc(-c3ccc(C#N)cc3)ccc2o1	-11.5%	inactive	inactive	–	–	–
COc1ccc(S(=O)(=O)N2CCC[C@H]2C(=O)Nc2cc(C)cc(C)c2)cc1	-17.2%	inactive	inactive	–	–	–
CCC/C=C/C(=O)O[C@H]1CC(C)(C)CC2[C@@]13[C@H](O)C[C@]1(C)[C@@]2(CCC2[C@@]4(C)CC[C@H](O[C@@H]5O[C@H](C(=O)O)[C@@H](O)[C@H](O[C@@H]6O[C@H](CO)[C@H](O)[C@H](O)[C@H]6O[C@@H]6O[C@@H](C)[C@H](O)[C@@H](O)[C@H]6O[C@@H]6OC[C@](O)(CO)[C@H]6O)[C@H]5O[C@@H]5O[C@H](CO)[C@H](O)[C@H](O)[C@H]5O)C(C)(C)C4CC[C@]21C)O[C@H]3O (stereo partly drawn)	-12.5%	–	–	11.6% [at 11.2 µM]	11% [at 11.2 µM]	–
CCOc1ccc(-c2ccc(Cn3c(CC(C)(C)C(=O)O)c(SC(C)(C)C)c4cc(OCc5ccc(C)cn5)ccc43)cc2)cn1	-1% and 3%	inactive	inactive	–	–	–
CC(=O)NC(C(=O)OC1CCC(C)(C)C2CC=C3C(=O)OCC3(O)C12C)C(C)C (stereo not drawn)	-16.8%	inactive	inactive	–	–	–
CC1(O)CC(O)C2(O)C=COC(O[C@@H]3O[C@H](CO)[C@@H](O)[C@H](O)[C@H]3O)C12 (stereo partly drawn)	0.893%	inactive	inactive	–	–	–
C=CC(C)(CC/C=C(\C)C(=O)OC)OC1OC(COC(=O)CC(C)(O)CC(=O)O)C(O)C(O)C1O (stereo not drawn)	-3.05%	inactive	inactive	–	–	–
C=C1C(=O)O[C@H]2[C@H]1[C@@H](OC(=O)C(C)CO)C[C@@]1(C)[C@H](O)CCC(=O)[C@H]21 (stereo partly drawn)	-11.5%	inactive	inactive	–	–	–
C/C=C1\[C@H](O[C@@H]2O[C@H](CO)[C@@H](O)[C@H](O)[C@H]2O)OC=C(C(=O)OC)[C@H]1CC(=O)OC	4.46%	inactive	inactive	–	–	–
CC(C)(C)Oc1ccc(OCC2Cc3ccccc3CN2C(=O)c2cccc3ccccc23)cc1 (stereo not drawn)	-10.5%	inactive	inactive	–	–	–
COC(=O)c1ccnc(-c2cc(C(=O)Nc3ccc(C4(N)CC4)cc3)ccn2)c1	1.67%	inactive	inactive	–	–	–
C[C@@H]1O[C@@H](O[C@@H]2[C@@H](O)[C@H](O[C@@H]3[C@@H](O)[C@@H](O)[C@H](O[C@H]4[C@H](OC(=O)[C@]56CCC(C)(C)C[C@H]5C5=CCC7[C@@]8(C)C[C@H](O)[C@H](O[C@@H]9O[C@H](C(=O)O)[C@@H](O)[C@H](O)[C@H]9O)[C@@](C)(CO)C8[C@H](O)C[C@@]7(C)[C@]5(C)C[C@H]6O)O[C@@H](CO)[C@@H]4O)O[C@H]3C)OC[C@H]2O)[C@H](O)[C@H](O)[C@H]1O (stereo partly drawn)	12.2%	–	–	4.77% [at 11.2 µM]	-9.03% [at 11.2 µM]	–
CC(=O)C1=C(C)N(c2cccc(C(F)(F)F)c2)C(=O)N[C@H]1c1ccc(C#N)nc1	-3.67%	inactive	inactive	–	–	–
COc1c2ccoc2nc2c(OC)c(O[C@@H]3O[C@@H](C)[C@H](O)[C@@H](O[C@@H]4O[C@H](CO)[C@@H](O)[C@H](O)[C@H]4O)[C@H]3OC(C)=O)ccc12	27.7%	inactive	inactive	–	–	–
C[C@@H]1CC[C@@]23CC[C@]4(C)[C@@](C=CC5[C@@]6(C)CC[C@H](O)C(C)(C)C6CC[C@]54C)(OC2=O)C3[C@H]1C (stereo partly drawn)	12.2%	inactive	inactive	–	–	–
C=C1CC/C=C(/CO)C(=O)C[C@@H]2[C@@H]1C[C@@]2(C)COC(C)=O	11.5%	inactive	inactive	–	–	–
C[C@H](Oc1ccc(S(C)(=O)=O)cc1C(=O)N1CCN(c2ncc(C(F)(F)F)cc2F)CC1)C(F)(F)F	4.46%	inactive	inactive	–	–	–
CC(=O)OC1CC(C)C2(CCC3(CC(=O)OC3O)O2)C2(C)CCCC(C)(C)C12 (stereo not drawn)	22.3%	inactive	inactive	–	–	–
CC(=O)O[C@H]1[C@H](O[C@H]2CC[C@]34C[C@]35CC[C@]3(C)[C@@H]([C@@]6(C)CC[C@@H](C(C)(C)O)O6)[C@@H](O)C[C@@]3(C)[C@@H]5C[C@H](O[C@@H]3O[C@H](CO)[C@@H](O)[C@H](O)[C@H]3O)[C@H]4C2(C)C)OC[C@@H](OC(C)=O)[C@@H]1O	-7.67%	inactive	inactive	–	–	–
O=C(/C=C/c1ccccc1)OC[C@]12O[C@H]1[C@@H](O)[C@@H]1C=CO[C@@H](O[C@@H]3O[C@H](CO)[C@@H](O)[C@H](O)[C@H]3O)[C@@H]12	7.14%	inactive	inactive	–	–	–
CCCCc1nc(C)c(CC(=S)N(C)C)c(=O)n1Cc1ccc(-c2ccccc2-c2nn[nH]n2)cc1	18.1%	inactive	inactive	–	–	–
CC[C@H]1OC(=O)[C@H](C)[C@@H](OC2C[C@@](C)(OC)[C@@H](O)[C@H](C)O2)[C@H](C)[C@@H](OC2O[C@H](C)C[C@H](NC)[C@H]2O)[C@](C)(O)C[C@@H](C)CN(C)[C@H](C)[C@@H](O)[C@]1(C)O (stereo partly drawn)	4.33%	inactive	inactive	–	–	–

Compound	activation [1]	Potency [2]	Potency [3]	activity change, negative = inhibition [2]	activity change, negative = inhibition [3]	Potency [1]
N#C/C(=C1\Nc2ccccc2S1)c1ccnc(NCCc2cccnc2)n1	–	inactive	inactive	–	–	19 µM (active)
CC(C)c1c(O)ccc2c1CC[C@H]1C(C)(C)CCC[C@]21C	25.9%	inactive	inactive	–	–	–
CC(=O)O[C@@H]1C2=C(O)C(=O)[C@](C)(OC(C)=O)C(=O)C2=CO[C@@]12O[C@@H](C)CC[C@H]2OC(C)=O	-18.3%	inactive	inactive	–	–	–
C=C1C(=O)O[C@@H]2[C@H]3C(C)=CC(=O)C3=C(C)[C@@H](OC(=O)/C(C)=C\C)[C@H](O)[C@@H]12	–	inactive	inactive	–	–	16.6 µM (active)
C=C1[C@H](OC(C)=O)[C@H]2[C@@H](OC(C)=O)C(C)C[C@]2(OC(C)=O)C(=O)[C@H](C)/C=C/C(C)(C)C(=O)[C@H](OC(=O)C(C)C)[C@H]1OC(C)=O (stereo partly drawn)	-13.7%	inactive	inactive	–	–	–
CC1=C2C(=O)C=C(CO[C@@H]3O[C@H](CO)[C@@H](O)[C@H](O)[C@H]3O)[C@@H]2[C@H]2OC(=O)[C@H](C)[C@@H]2CC1	-19.6%	inactive	inactive	–	–	–
CCCCCCc1cccc(NC(=O)[C@H](N)CCP(=O)(O)O)c1	1%	inactive	inactive	–	–	–
C=C1CC2C3(C)C(OC(C)=O)CC(=O)OC(C)(C)C3C(O)C(OC(C)=O)C2(C)C2C(=O)OC(C)C(=O)C12C (stereo not drawn)	-19.8%	inactive	inactive	–	–	–
CC(=O)O[C@H]1CC[C@@]2(C)C(CC[C@@H](C)[C@]23Cc2c(O)cc4c(c2O3)CN([C@@H](CCC(=O)O)C(=O)O)C4=O)C1(C)C (stereo partly drawn)	0.763%	inactive	inactive	–	–	–
O=C(c1ccc(OC(F)F)c(C#Cc2ccccn2)c1)N1Cc2cccnc2C1	4.77%	inactive	inactive	–	–	–
C/C(=C\CCC(C(=O)O)C1CCC2(C)C3=C(CCC12C)C1(C)CCC(=O)C(C)(C)C1CC3)C(=O)O (stereo not drawn)	1.53%	inactive	inactive	–	–	–
COc1cc(O)cc(/C=C/c2ccc(O[C@@H]3O[C@H](CO)[C@@H](O)[C@H](O)[C@H]3O)cc2)c1	-11.6%	inactive	inactive	–	–	–
CCNC(=O)NCCCOc1cccc(CN2CCCCC2)c1	15%	inactive	inactive	–	–	–
CCC(C)C(=O)OC12C(OC(C)=O)C(C)C3(O)C(C=C(CO)CC4(O)C(=O)C(C)=CC43)C1C2(C)C (stereo not drawn)	-19.1%	inactive	inactive	–	–	–
COc1cc(CCc2ccccc2)c(C(=O)O)c2c1CC(C(C)(C)O)O2 (stereo not drawn)	-13%	inactive	inactive	–	–	–
C=C1CCC2C(C)(C(=O)O)CCCC2(C)C1CC/C(=C\CO)CO (stereo not drawn)	3.57%	inactive	inactive	–	–	–
C=CC(=O)Nc1cc(-n2c(=O)ccc3cnc4ccc(-c5ccc(NS(C)(=O)=O)cc5)cc4c32)ccc1C	–	inactive	inactive	–	–	10.7 µM (active)
O=C(O[C@H]1[C@@H]2C=CO[C@@H](O[C@@H]3O[C@H](CO)[C@@H](O)[C@H](O)[C@H]3O)[C@@H]2[C@@]2(CO)O[C@@H]12)c1ccccc1	10.7%	inactive	inactive	–	–	–
CCNC(=O)[C@@H]1CCCN1C(=O)[C@H](CCCN=C(N)N)NC(=O)[C@H](CC(C)C)NC(=O)[C@@H](CC(C)C)NC(=O)[C@H](Cc1ccc(O)cc1)NC(=O)[C@H](CO)NC(=O)[C@H](Cc1c[nH]c2ccccc12)NC(=O)[C@H](Cc1cnc[nH]1)NC(=O)[C@@H]1CCC(=O)N1	7%	inactive	inactive	–	–	–
C=C1CC/C=C(/CO)C(=O)C[C@@H]2[C@@H]1CC2(C)C	7.14%	inactive	inactive	–	–	–
C/C=C(\C)C(=O)O[C@H]1[C@@H](O[C@]2(COC(=O)CC(C)C)O[C@H](COC(=O)C(C)C)[C@@H](OC(C)=O)[C@@H]2O)O[C@H](COC(C)=O)[C@@H](O)[C@@H]1O	10.7%	inactive	inactive	–	–	–
C[C@@H](Nc1cc(NS(=O)(=O)N2CCC2)nc(SCc2cccc(F)c2F)n1)[C@@H](O)CO	-20.5%	inactive	inactive	–	–	–
C=C(C)C1CCC(C)C12CC(O)C1(C)OC1C2OC(=O)C(N)CCC(=O)O (stereo not drawn)	-6.11%	inactive	inactive	–	–	–
